Screens: PubChem, several laboratories
GRK2 aptamer HTS = blocks RNA aptamer binding to human GRK2. bead flow cytometry, FAM-aptamer displacement from GRK2. inhibition of aptamer binding, % at 10 µM. 330,000 compounds, 0.59% hits. AID 488847;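 active = inhibition of aptamer binding above 40%, roughly 3 SD of noise, on plates passing a quality check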;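 also: median bead fluorescence of bound FAM aptamer so fluorescent compounds give negative values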
HDAC3 inh = blocks human histone deacetylase 3; 320,000 compounds, 0.15% hits; recombinant HDAC3, fluorogenic peptide/trypsin coupled, fluorescence; inhibition, % at 8.3 µM; O15379; AID 2718; in the data active = inhibition above about 26%, passing the limit was not always enough
Target sequence (O15379 whole entry, looked up): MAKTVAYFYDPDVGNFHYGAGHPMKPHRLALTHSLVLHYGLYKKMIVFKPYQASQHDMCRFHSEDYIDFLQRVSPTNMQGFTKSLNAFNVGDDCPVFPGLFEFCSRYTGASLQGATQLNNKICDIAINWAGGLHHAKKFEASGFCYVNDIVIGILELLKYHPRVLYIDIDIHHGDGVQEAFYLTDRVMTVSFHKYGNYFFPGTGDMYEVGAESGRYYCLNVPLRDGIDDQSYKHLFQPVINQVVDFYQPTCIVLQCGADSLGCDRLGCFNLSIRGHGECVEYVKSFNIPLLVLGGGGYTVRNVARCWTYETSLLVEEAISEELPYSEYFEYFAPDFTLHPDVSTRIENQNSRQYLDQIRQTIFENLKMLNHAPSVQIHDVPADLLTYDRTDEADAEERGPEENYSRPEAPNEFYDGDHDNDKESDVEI
Neddyl block = cullin neddylation inhibition; P61081+Q13564; TR-FRET cullin neddylation, biochemical; inhibition, % at 25 µM; 360,000 compounds, 0.58% hits; AID 651699; in the data active = inhibition above about 36%
H9c2 protect = modulators protecting cardiomyocytes from myocardial damage | H9c2 cardiomyocytes, H2O2 injury protection, ATPLite, 2 h | protection from H2O2 cell death, % at 20 µM | 360,000 compounds, 0.63% hits | AID 588492;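 active = compounds giving at least 50% protection of heart cells from peroxide-induced death in the single-dose screen, raw or plate-pattern-corrected value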
GRK2 CP1 = confirmation of human GRK2 inhibitors displacing RNA aptamer | shares compounds with GRK2 aptamer HTS | bead-bound GRK2, FAM-aptamer displacement, flow cytometry | aptamer displacement, % at 10 µM | 2,000 compounds, 4% hits | AID 504451;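 active = aptamer displacement above 40%, near three times the noise of non-fluorescent compounds, on plates passing quality checks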;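 also: negative values mostly reflect intrinsic compound fluorescence rather than true enhancement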
Aptamer quench 1 = quenches fluorescent RNA aptamer, GRK2 hit artifact | shares compounds with GRK2 aptamer HTS | Fluorescent RNA aptamer beads, quenching, flow cytometry; hits give high values | fluorescence change (kMESF span), kMESF (concentration not given with the values) | 110 tested, under 10 active;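 active = compounds whose bead fluorescence drops by more than 37 kMESF across the dose range, marking them as dye quenchers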
Aptamer quench SP = counter-screen for GRK2 aptamer inhibitors: fluorescent aptamer quenchers; fluorescence response (% of DMSO), % at 10 µM; 2,000 tested, under 10 active; Carboxyfluorescein RNA aptamer on beads, flow cytometry quenching; hits give low values; shares compounds with GRK2 aptamer HTS;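 active = compounds that quench the bead-bound fluorescent RNA probe, cutting fluorescence to under half of the solvent control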;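 also: counterscreen run without GRK2 so only probe quenching by compound is measured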
GRK2 CP2 = confirmation of human GRK2 inhibitors binding RNA aptamer site; shares compounds with GRK2 aptamer HTS; bead-bound GRK2, FAM-aptamer displacement, flow cytometry; inhibition of aptamer binding, % at 10 µM; 360 tested, under 10 active;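 active = inhibition of aptamer binding above 40%, about triple the noise seen with nonglowing compounds, on plates passing quality control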;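 also: negative values mostly come from compounds that fluoresce themselves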
Aptamer quench3 = quenches fluorescent RNA aptamer, GRK2 hit artifact | Streptavidin beads, FAM-RNA aptamer fluorescence quenching, flow cytometry | change in fluorescence (kMESF span), kMESF (no concentration beside the values) | shares compounds with GRK2 aptamer HTS | AID 504819 | 25 tested, under 10 active;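 active = compounds quenching the bead-bound labeled aptamer, with fluorescence dropping by more than 37 kMESF over the dose range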
FAM quench SP = counter-screen for GRK2 binding hits: quenchers of fluorescent RNA aptamer; shares compounds with GRK2 aptamer HTS; carboxyfluorescein RNA aptamer beads, flow cytometry quenching; hits give low values; fluorescence response vs DMSO, % at 10 µM; 360 tested, under 10 active; AID 588494;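 active = response vs DMSO under 50%, meaning signal dropped by over half, treated as fluorescence quencher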;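 also: labelled aptamer on streptavidin beads without GRK2 as a quench counter-screen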
FAM quench PS1 = counter-screen for GRK2 aptamer binding inhibitors: aptamer fluorescence quenching; Bead-bound FAM RNA aptamer fluorescence quenching, flow cytometry; hits give low values; shares compounds with GRK2 aptamer HTS; fluorescence ratio to DMSO, % at 11.1 µM; AID 588496; 35 tested, under 10 active;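 active = compounds that dim the fluorescent label, raw bead signal shifting by over 33 units between lowest and highest dose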
Each line names hits and unclear results; the compound was inactive in the other large screens (follow-up assays come after a bar, where shown). The list is not random: actives were taken first. Their share in the collection is about 1.8%.

O=C(NCCc1ccccc1)c1oc2ccccc2c1COc1ccccc1	GRK2 aptamer HTS 69.0 | GRK2 CP1 inactive | Aptamer quench SP inactive
O=C(NC1CCN(C(=O)c2cccc([N+](=O)[O-])c2)CC1)c1ccccc1	GRK2 aptamer HTS 98 | GRK2 CP1 inactive | Aptamer quench SP inactive
Fc1cccc(Nc2c3c(nc4ccccc24)CCC3)c1	none | GRK2 CP2 inactive | FAM quench SP inactive
O=C(CCS(=O)(=O)c1ccc(Br)cc1)NCc1cccs1	GRK2 aptamer HTS 94 | GRK2 CP1 58 | Aptamer quench 1 inactive | Aptamer quench SP inactive | Aptamer quench3 inactive | FAM quench PS1 inactive
O=C(O)C1Nc2c(Cl)cc(Cl)c(Cl)c2C2C=CCC12 (stereo unspecified)	GRK2 aptamer HTS 59.0 | GRK2 CP1 inactive | Aptamer quench SP inactive
CCOC(=O)c1c(C)nc(C)c(C(=O)OCC)c1-c1ccc(O)c(OC)c1	none
CCCCOC(=O)c1cc(C)nc2ccc(Br)cc12	none | GRK2 CP1 inactive | Aptamer quench SP inactive
Nc1[nH]ncc1N=Nc1ccc(Cl)cc1	none
CCOc1cc2[nH]c(=S)n(C3CC3)c(=O)c2cc1OCC	GRK2 aptamer HTS 41 | GRK2 CP1 inactive | Aptamer quench SP inactive
CCc1nnc(NS(=O)(=O)c2ccc(NC(=O)COc3ccc4ccccc4c3)cc2)s1	GRK2 aptamer HTS 51.0 | GRK2 CP1 inactive | Aptamer quench SP inactive
O=C(COc1cc(Cl)ccc1Cl)N1CCNC1=O	none (no result: GRK2 aptamer HTS, HDAC3 inh)
Cc1ccc(C(=O)NCC(=O)OCC(=O)c2ccccc2)s1	none
CC(C)CNC(=O)c1ccccc1NC(=O)/C=C/c1cccc([N+](=O)[O-])c1	none
Cc1cc(C)n2nc(SCC(=O)Nc3ccc(O)cc3)nc2n1	none
COc1ccc(CC(=O)N(Cc2ccccc2)c2cccc(C)c2)cc1OC	GRK2 aptamer HTS 100 | GRK2 CP2 inactive | FAM quench SP inactive
CC1Cc2ccccc2N1C(=O)CSc1nncs1 (stereo unspecified)	GRK2 aptamer HTS 75.0 | GRK2 CP1 inactive | Aptamer quench SP inactive
O=C(N/N=C/c1cc([N+](=O)[O-])ccc1N1CCCCCC1)c1ccccn1	GRK2 aptamer HTS 84.0 | GRK2 CP1 inactive | Aptamer quench SP inactive
Cc1ccc(N2CCN(S(=O)(=O)c3ccc4oc(=O)ccc4c3)CC2)c(C)c1	none
CCC1Sc2ccccc2N(CC(=O)NCCC(C)C)C1=O (stereo unspecified)	none | GRK2 CP1 inactive | Aptamer quench SP inactive
COc1ccc(C(CC(=O)N2CCOCC2)c2c(OC)cc(OC)c3c(-c4ccccc4)cc(=O)oc23)cc1 (stereo unspecified)	GRK2 aptamer HTS 48 | GRK2 CP1 inactive | Aptamer quench SP inactive
CNC(=O)c1[nH]cnc1C(=O)Nc1ccc(F)cc1	GRK2 aptamer HTS 89 | GRK2 CP1 inactive | Aptamer quench 1 inactive | Aptamer quench SP inactive
Cc1ccc(C)c(Nc2ccc(C(=O)NCCc3ccccc3)cn2)c1	none
OCC1CCCN(c2nc(CN3CCCCC3)nc3scc(-c4ccccc4)c23)C1 (stereo unspecified)	none | GRK2 CP1 inactive | Aptamer quench SP inactive
CCN1CCN(c2cc(C)c3cc(NC(=S)N(C)Cc4ccccc4)ccc3n2)CC1	none | GRK2 CP1 inactive | Aptamer quench SP inactive
COc1ccc(S(=O)(=O)CCC(=O)Nc2ccc(OC)cc2OC)cc1	none | GRK2 CP2 inactive | FAM quench SP inactive
CC(C)c1ccc(NC2CCCN(C(=O)CCN3CCCCO3)C2)cc1 (stereo unspecified)	none
CCCCN(C(=O)CSc1nnc(-c2ccc(OC)cc2)n1CC)c1c(N)n(Cc2ccccc2)c(=O)[nH]c1=O	GRK2 aptamer HTS 88.0 | GRK2 CP1 inactive | Aptamer quench SP inactive
CC1CN(C(=O)c2cccc(S(=O)(=O)N3CCOCC3)c2)CC(C)O1 (stereo unspecified)	none | GRK2 CP1 inactive | Aptamer quench SP inactive
COc1ccc(OC)c(-c2cc(C(=O)N/N=C/c3cc(OC)c(OC)cc3OC)c3ccccc3n2)c1	none (not shown: Neddyl block)
COc1ccc([N+](=O)[O-])cc1NC(=O)CCS(=O)(=O)c1ccc(Br)cc1	GRK2 aptamer HTS 54 | GRK2 CP1 inactive | Aptamer quench 1 inactive | Aptamer quench SP inactive | Aptamer quench3 inactive | FAM quench PS1 inactive
CSCC[C@H](NC(=O)COc1ccc(Cl)cc1)c1nc2ccccc2[nH]1	GRK2 aptamer HTS 98.0 | GRK2 CP1 inactive | Aptamer quench SP inactive
Cc1nn(-c2ccccc2)c(Cl)c1C(=O)N(C)c1nc(-c2ccc(F)cc2)cs1	none (no result: Neddyl block, H9c2 protect)
CCc1nnc(NC(=O)CCS(=O)(=O)c2ccccc2)s1	none | GRK2 CP1 inactive | Aptamer quench SP inactive
Cn1c(SCc2ccccc2Cl)nc2c1c(=O)[nH]c(=O)n2C	GRK2 aptamer HTS 71.0 | GRK2 CP1 inactive | Aptamer quench SP inactive
O=C(CCS(=O)(=O)c1ccc(Br)cc1)NCc1ccco1	GRK2 aptamer HTS 63 | GRK2 CP1 inactive | Aptamer quench 1 inactive | Aptamer quench SP inactive | Aptamer quench3 inactive
CC1CCN(c2ccc(NC(=O)C3CCCN3S(=O)(=O)c3ccc(F)cc3)cc2)CC1 (stereo unspecified)	none
COc1ccc(N2CCN(C(=O)c3cccc(S(=O)(=O)N4CCc5ccccc54)c3)CC2)cc1	none
COc1ccc(-c2cc(C(=O)NCc3ccc(Cl)cc3)no2)cc1OC	none | GRK2 CP1 inactive | Aptamer quench SP inactive
O=C1[C@@H]2Cc3c([nH]c4ccccc34)C(c3ccccc3)N2C(=O)CN1C1CCN(Cc2ccccc2)CC1 (stereo partly specified)	none | GRK2 CP1 inactive | Aptamer quench SP inactive
CCNc1nc(NCC)n2c(SCC(=O)Nc3ccc(C)c(C)c3)nnc2n1	GRK2 aptamer HTS 78 (no result: HDAC3 inh) | GRK2 CP1 57 | Aptamer quench 1 inactive | Aptamer quench SP inactive
O=S1(=O)CCC(N=Nc2c(O)n(Cc3ccccc3)c3ccccc23)C1 (stereo unspecified)	GRK2 aptamer HTS 66.0 | GRK2 CP1 inactive | Aptamer quench SP inactive
CCOc1ccc(C(C)NC(=O)Cc2ccccc2F)cc1OCC (stereo unspecified)	GRK2 aptamer HTS 68.0 | GRK2 CP1 inactive | Aptamer quench SP inactive
CCN1CCCC1CNC(=O)c1ccc(Sc2ccccc2Cl)c([N+](=O)[O-])c1 (stereo unspecified)	none
Cc1ccc(S(=O)(=O)N2[C@@H](Cc3ccccc3)CO[C@H]2CC(=O)c2ccc(F)cc2)cc1	none (no result: GRK2 aptamer HTS, HDAC3 inh, H9c2 protect)
CCOC(=O)Cc1csc(NC(=O)C(C)c2ccc([N+](=O)[O-])cc2)n1 (stereo unspecified)	none
CCN(Cc1ccccc1)C(=O)COC(=O)c1c(C)nsc1NC	none
